“And” between values parts separate entries of the source, which are not always exact repeats. Equal values may be shown once. Values without a mark were called inactive. Results filed as inconclusive are left out. A call without a number means that no potency is given here. The source made the active and inactive calls. Calls come from the whole dose curve; as a rule, active = well fitted curve in the direction sought with a large enough effect in the repeat runs; inconclusive = weak or mixed curves; inactive = no such curve, though single readings can be large; an effect the other way counts as inactive or inconclusive.
Legend:
[1] = qHTS RealTime-Glo MT Cell Viability Assay in HepG2 cells - 40 hour (AID 1224870); note: nearly all actives have a fitted effect of over 50% in size
Summary of the method: (§1)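 Real-time viability: cells seeded at 600 per well together with NanoLuc and cell-permeant prosubstrate, compounds added after 5 h incubation. Luminescence tracked at 0, 8, 16, 24, 32 and 40 h of exposure.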

[2] = A CellTox Green Cytotoxicity Assay to monitor cytotoxicity in HEK293 cells - 40 hour (AID 1224871); note: nearly all actives have a fitted effect of over 45% in size
Summary of the method: (§2)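 Tox21 screen in HEK293: membrane-impermeant cyanine dye fluoresces on binding dead-cell DNA; compound pinned 5 h post-seeding, plates held at 37 C, signal read repeatedly through 40 h.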

[3] = qHTS RealTime-Glo MT Cell Viability Assay in HepG2 cells - 8 hour (AID 1224873); note: nearly all actives have a fitted effect of over 55% in size
Summary of the method: as §1

[4] = A CellTox Green Cytotoxicity Assay to monitor cytotoxicity in HEK293 cells - 24 hour (AID 1224875); note: series mostly up to about 77 µM; nearly all actives have a fitted effect of over 45% in size
Summary of the method: as §2

[5] = qHTS RealTime-Glo MT Cell Viability Assay in HepG2 cells - 32 hour (AID 1224877); note: nearly all actives have a fitted effect of over 55% in size
Summary of the method: (§3)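 Tox21 10K library screened in qHTS format on HepG2 cells carrying RealTime-Glo reagents. Compounds were added after a 5 h preincubation, and the luminescent signal from continuous culture was measured repeatedly during 40 h treatment.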

[6] = A CellTox Green Cytotoxicity Assay to monitor cytotoxicity in HepG2 cells - 24 hour (AID 1224878); note: nearly all actives have a fitted effect of over 45% in size
Summary of the method: (§4)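 Measurements at 0, 8, 16, 24, 32 and 40 h of treatment captured CellTox Green fluorescence in HepG2 cells that had been co-plated with reagent and preincubated 5 h at 37 C/5% CO2.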

[7] = qHTS RealTime-Glo MT Cell Viability Assay in HEK293 cells - 0 hour (AID 1224880); note: top concentration of the series differs between compounds; nearly all actives have a fitted effect of over 45% in size
Summary of the method: (§5)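 HEK293 + NanoLuc + prosubstrate, 600 cells/well; 5 h, 37 C/5% CO2; compound 23 nL in DMSO by pintool; 37 C; luminescence read at 0, 8, 16, 24, 32 and 40 h time points.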

[8] = A CellTox Green Cytotoxicity Assay to monitor cytotoxicity in HepG2 cells - 0 hour (AID 1224882); note: nearly all actives have a fitted effect of over 35% in size
Summary of the method: as §4

[9] = A CellTox Green Cytotoxicity Assay to monitor cytotoxicity in HepG2 cells - 32 hour (AID 1224883); note: nearly all actives have a fitted effect of over 50% in size
Summary of the method: as §4

[10] = A CellTox Green Cytotoxicity Assay to monitor cytotoxicity in HEK293 cells - 8 hour (AID 1224884); note: nearly all actives have a fitted effect of over 35% in size
Summary of the method: as §2

[11] = qHTS RealTime-Glo MT Cell Viability Assay in HepG2 cells - 16 hour (AID 1224885); note: nearly all actives have a fitted effect of over 50% in size
Summary of the method: as §3

[12] = A CellTox Green Cytotoxicity Assay to monitor cytotoxicity in HEK293 cells - 16 hour (AID 1224888); note: nearly all actives have a fitted effect of over 35% in size
Summary of the method: as §2

[13] = qHTS RealTime-Glo MT Cell Viability Assay in HepG2 cells - 0 hour (AID 1224889); note: nearly all actives have a fitted effect of over 50% in size
Summary of the method: as §3

[14] = qHTS RealTime-Glo MT Cell Viability Assay in HEK293 cells - 16 hour (AID 1224872); note: nearly all actives have a fitted effect of over 50% in size; note: potency is the fitted concentration of half-maximal effect
Summary of the method: (§6)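 Luminescence generated by NanoLuc from substrate produced by living HEK293 cells served as the viability signal. Each value reflects the reading at its stated time point during continuous 40 h compound exposure at 37 C.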

[15] = qHTS RealTime-Glo MT Cell Viability Assay in HEK293 cells - 40 hour (AID 1224874); details: RealTime-Glo luminescence; max response: hits give low values; note: nearly all actives have a fitted effect of over 50% in size; note: potency is the fitted concentration of half-maximal effect
Summary of the method: as §5

[16] = A CellTox Green Cytotoxicity Assay to monitor cytotoxicity in HepG2 cells - 16 hour (AID 1224876); note: nearly all actives have a fitted effect of over 45% in size
Summary of the method: as §4

[17] = A CellTox Green Cytotoxicity Assay to monitor cytotoxicity in HEK293 cells - 32 hour (AID 1224881); note: nearly all actives have a fitted effect of over 40% in size
Summary of the method: as §2

[18] = qHTS RealTime-Glo MT Cell Viability Assay in HEK293 cells - 24 hour (AID 1224886); note: nearly all actives have a fitted effect of over 50% in size; note: potency is the fitted concentration of half-maximal effect
Summary of the method: as §6

[19] = qHTS RealTime-Glo MT Cell Viability Assay in HEK293 cells - 8 hour (AID 1224887); note: nearly all actives have a fitted effect of over 50% in size; note: potency is the fitted concentration of half-maximal effect
Summary of the method: as §5

[20] = A CellTox Green Cytotoxicity Assay to monitor cytotoxicity in HepG2 cells - 40 hour (AID 1224879); note: nearly all actives have a fitted effect of over 40% in size
Summary of the method: as §4

Structure (SMILES): Oc1c(Cl)cc(Cl)c(Cl)c1Cl
- Potency [1]: inactive
- Potency [2]: inactive
- Potency [3]: inactive
- Potency [4]: inactive
- Potency [5]: inactive
- Potency [6]: inactive
- Potency [7]: inactive
- Potency [8]: inactive
- Potency [9]: inactive
- Potency [10]: inactive
- Potency [11]: inactive
- Potency [12]: inactive
- Potency [13]: inactive

Structure (SMILES): C=C(C#N)C(=O)OCC
- Potency [1]: inactive
- Potency [2]: inactive
- Potency [14]: inactive
- Potency [3]: inactive
- max response [15]: -3.09% and 0.0188%
- Potency [4]: inactive
- Potency [16]: inactive
- Potency [5]: inactive
- Potency [6]: inactive
- Potency [7]: inactive
- Potency [17]: inactive
- Potency [9]: inactive
- Potency [10]: inactive
- Potency [11]: inactive
- Potency [18]: inactive
- Potency [19]: inactive
- Potency [12]: inactive
- Potency [13]: inactive

Structure (SMILES): CCCCOCCOCCOC(=O)CCCCC(=O)OCCOCCOCCCC
- Potency [1]: inactive
- Potency [2]: inactive
- Potency [14]: inactive
- Potency [3]: inactive
- max response [15]: 3.67% and 5.42%
- Potency [4]: inactive
- Potency [5]: inactive
- Potency [6]: inactive
- Potency [7]: inactive
- Potency [17]: inactive
- Potency [9]: inactive
- Potency [10]: inactive
- Potency [11]: inactive
- Potency [18]: inactive
- Potency [19]: inactive
- Potency [12]: inactive
- Potency [13]: inactive

Structure (SMILES): C=C(C)C(=O)OCCC[Si](OC)(OC)OC
- Potency [1]: inactive
- Potency [2]: inactive
- Potency [14]: inactive
- Potency [3]: inactive
- max response [15]: 1.98% and 0.0703%
- Potency [4]: inactive
- Potency [16]: inactive
- Potency [5]: inactive
- Potency [6]: inactive
- Potency [7]: inactive
- Potency [17]: inactive
- Potency [9]: inactive
- Potency [10]: inactive
- Potency [11]: inactive
- Potency [18]: inactive
- Potency [19]: inactive
- Potency [12]: inactive
- Potency [13]: inactive

Structure (SMILES): CC1Cc2ccccc2N1NC(=O)c1ccc(Cl)c(S(N)(=O)=O)c1 (stereo not given)
- Potency [1]: inactive
- Potency [14]: inactive
- Potency [3]: inactive
- max response [15]: 3.11% and -9.79%
- Potency [4]: inactive
- Potency [5]: inactive
- Potency [6]: inactive
- Potency [20]: inactive
- Potency [7]: inactive
- Potency [8]: inactive
- Potency [9]: inactive
- Potency [10]: inactive
- Potency [11]: inactive
- Potency [18]: inactive
- Potency [19]: inactive
- Potency [12]: inactive
- Potency [13]: inactive

Structure (SMILES): COCC(=O)O
- Potency [1]: inactive
- Potency [14]: inactive
- Potency [3]: inactive
- max response [15]: 0.194% and 4.44%
- Potency [4]: inactive
- Potency [16]: inactive
- Potency [5]: inactive
- Potency [6]: inactive
- Potency [20]: inactive
- Potency [7]: inactive
- Potency [9]: inactive
- Potency [10]: inactive
- Potency [11]: inactive
- Potency [18]: inactive
- Potency [19]: inactive
- Potency [12]: inactive

Structure (SMILES): CCOC(=O)C1OC1c1ccccc1 (stereo not given)
- Potency [1]: inactive
- Potency [3]: inactive
- Potency [4]: inactive
- Potency [16]: inactive
- Potency [5]: inactive
- Potency [6]: inactive
- Potency [7]: inactive
- Potency [17]: inactive
- Potency [9]: inactive
- Potency [10]: inactive
- Potency [11]: inactive
- Potency [19]: inactive
- Potency [12]: inactive
- Potency [13]: inactive

Structure (SMILES): S=c1nc[nH]c2nc[nH]c12
- Potency [1]: inactive
- Potency [14]: inactive
- Potency [3]: inactive
- Potency [15]: 16.9 µM (active)
- Potency [4]: inactive
- Potency [5]: inactive
- Potency [6]: inactive
- Potency [20]: inactive
- Potency [7]: inactive
- Potency [17]: inactive
- Potency [8]: inactive
- Potency [9]: inactive
- Potency [10]: inactive
- Potency [11]: inactive
- Potency [18]: 19 µM (active)
- Potency [19]: inactive
- Potency [12]: inactive
- Potency [13]: inactive

Structure (SMILES): O=C(c1ccc(O)cc1)c1ccc(O)cc1O
- Potency [1]: inactive
- Potency [14]: inactive
- Potency [3]: inactive
- max response [15]: -21.4%
- Potency [4]: inactive
- Potency [16]: inactive
- Potency [5]: inactive
- Potency [6]: inactive
- Potency [7]: inactive
- Potency [8]: inactive
- Potency [9]: inactive
- Potency [10]: inactive
- Potency [11]: inactive
- Potency [18]: inactive
- Potency [19]: inactive
- Potency [12]: inactive
- Potency [13]: inactive

Structure (SMILES): C[C@@H]1O[C@@H](OC[C@H]2O[C@@H](Oc3c(-c4ccc(O)c(O)c4)oc4cc(O)cc(O)c4c3=O)[C@H](O)[C@@H](O)[C@@H]2O)[C@H](O)[C@H](O)[C@H]1O
- Potency [1]: inactive
- Potency [14]: inactive
- Potency [3]: inactive
- max response [15]: -1.83% and 0.783%
- Potency [4]: inactive
- Potency [16]: inactive
- Potency [5]: inactive
- Potency [6]: inactive
- Potency [7]: inactive
- Potency [8]: inactive
- Potency [9]: inactive
- Potency [10]: inactive
- Potency [11]: inactive
- Potency [18]: inactive
- Potency [19]: inactive
- Potency [12]: inactive
- Potency [13]: inactive

Structure (SMILES): CCCCCCC(C)(C)S
- Potency [1]: inactive
- Potency [14]: inactive
- Potency [3]: inactive
- max response [15]: 2.32% and -0.908%
- Potency [4]: inactive
- Potency [16]: inactive
- Potency [5]: inactive
- Potency [6]: inactive
- Potency [20]: inactive
- Potency [7]: inactive
- Potency [8]: inactive
- Potency [9]: inactive
- Potency [10]: inactive
- Potency [11]: inactive
- Potency [18]: inactive
- Potency [19]: inactive
- Potency [12]: inactive
- Potency [13]: inactive

Structure (SMILES): CC#C[C@]1(O)CC[C@H]2[C@@H]3CCC4=CC(=O)CCC4=C3[C@@H](c3ccc(N(C)C)cc3)C[C@@]21C
- Potency [1]: inactive
- Potency [14]: 49 µM (active)
- Potency [3]: inactive
- Potency [15]: 49 µM (active)
- Potency [4]: inactive
- Potency [16]: inactive
- Potency [6]: inactive
- Potency [7]: inactive
- Potency [17]: inactive
- Potency [9]: inactive
- Potency [10]: inactive
- Potency [11]: inactive
- Potency [18]: 49 µM (active)
- Potency [19]: 43.6 µM (active)
- Potency [12]: inactive

Structure (SMILES): Nc1c(S(=O)(=O)O)cc(Br)c2c1C(=O)c1ccccc1C2=O
- Potency [1]: inactive
- Potency [14]: inactive
- Potency [3]: inactive
- max response [15]: 0.275% and -15.6%
- Potency [4]: inactive
- Potency [16]: inactive
- Potency [5]: inactive
- Potency [6]: inactive
- Potency [7]: inactive
- Potency [17]: inactive
- Potency [9]: inactive
- Potency [10]: inactive
- Potency [11]: inactive
- Potency [18]: inactive
- Potency [19]: inactive
- Potency [12]: inactive
- Potency [13]: inactive
